Rows were chosen to be rich in hits. Some 3.5% of all compounds tested hit in one or more screens of this group.
MITF primary = human MITF inhibition, primary screen; O75030; inhibition, % at 2.6 µM; hit rate 0.91% among 650,000; AID 1259374; AlphaScreen MITF homodimerization, bead proximity signal; in the data active = inhibition above about 50%
TEAD-YAP inh = TEAD-YAP interaction inhibition; HEK-TIYL cells, TEAD-Gal4/YAP UAS-luciferase luminescence; inhibition, % at 9.12 µM; hit rate 1.4% among 640,000; in the data active = inhibition above about 32%
GPR151 activ = activators of human GPR151; AID 1508602; activation, % at 11.2 µM; hit rate 1% among 650,000; PathHunter beta-arrestin GPR151 cells, luminescence; Q8TDV0; in the data active = activation above about 4.9%
FBW7 activator = human FBW7 E3 ligase activation, primary screen. AlphaScreen FBW7–phospho-cyclin E peptide binding, activator screen. AID 1259310. normalized activity (activation), % at 26.1 µM. hit rate 0.13% among 650,000. Q969H0; in the data active = normalized activity above about 1.9%;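 note: purified mutant Fbw7 with reduced substrate affinity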
Target sequence (Q969H0 whole entry, looked up): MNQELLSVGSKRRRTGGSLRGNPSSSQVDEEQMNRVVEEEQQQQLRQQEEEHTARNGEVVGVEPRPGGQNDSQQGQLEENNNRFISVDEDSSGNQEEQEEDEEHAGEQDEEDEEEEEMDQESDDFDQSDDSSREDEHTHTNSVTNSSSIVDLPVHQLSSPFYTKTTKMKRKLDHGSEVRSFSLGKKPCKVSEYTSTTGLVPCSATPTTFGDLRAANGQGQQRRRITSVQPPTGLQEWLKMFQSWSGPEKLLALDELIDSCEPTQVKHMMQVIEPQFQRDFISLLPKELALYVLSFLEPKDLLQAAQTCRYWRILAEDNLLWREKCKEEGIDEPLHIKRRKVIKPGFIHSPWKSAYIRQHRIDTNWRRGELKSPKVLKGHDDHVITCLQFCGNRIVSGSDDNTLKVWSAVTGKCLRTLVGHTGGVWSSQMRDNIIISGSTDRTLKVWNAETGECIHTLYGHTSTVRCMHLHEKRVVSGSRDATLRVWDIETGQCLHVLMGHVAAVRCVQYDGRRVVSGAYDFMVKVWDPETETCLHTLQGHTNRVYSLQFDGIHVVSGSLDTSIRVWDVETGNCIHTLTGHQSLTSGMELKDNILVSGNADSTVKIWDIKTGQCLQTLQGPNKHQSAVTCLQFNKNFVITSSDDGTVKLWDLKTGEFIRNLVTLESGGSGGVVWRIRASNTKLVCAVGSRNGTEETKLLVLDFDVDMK
GPR151 confirm = human GPR151 activation, confirmation screen. GPR151 PathHunter beta-arrestin cells, luminescence, 90 min; % of EA-reagent control over plate median. 6,700 tested, under 10 active. AID 1508609. shares compounds with GPR151 activ. activation, % at 11.2 µM;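 active = mean percent activation across replicates above the confirmation screen cutoff of 4.91%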
GPR119 counter = counter-screen for GPR151 activators: effect on human GPR119 | shares compounds with GPR151 activ | hit rate 0.3% among 6,700 | GPR119 PathHunter beta-arrestin cells, luminescence, 90 min; 0 = compound-well median, 100 = enzyme-acceptor control | activation, % at 11.2 µM;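 active = mean percent activation in the counterscreen above 29.09%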;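 note: counterscreen on off-target GPR119 to flag nonselective hits from the GPR151 activator screen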
Numbers stand for hits; – = inactive; · = not tested or not shown; ! = repeats disagree.

SMILES	MITF primary	TEAD-YAP inh	GPR151 activ	FBW7 activator	GPR151 confirm	GPR119 counter
COc1ccc(CN2CCC(CO)(Cc3ccccc3)CC2)cc1Cn1cccn1	–	–	9.4	–	–	–
O=c1c2nccnc2nc(SCc2cccc(F)c2)n1Cc1ccco1	–	–	12	–	–	–
COc1ccc(OC)c(/C=C2\C(C)=C(C#N)c3nc(N)c(C#N)c(C)c32)c1	–	–	7.2	–	–	–
O=C1C2C3C=CC(C3)C2C(=O)N1Nc1c(Cl)cc(Cl)cc1Cl (stereo not drawn)	–	–	6.6	–	–	–
O=c1c(CN2CCSCC2)coc2ccccc12	–	–	–	–	·	·
Cc1ccccc1C(=O)NC(C)c1nnc2n1CCN(Cc1ccc(F)cc1)CC2 (stereo not drawn)	–	–	6.5	–	–	–
CCOc1cc(C2C(C(=O)N3CCCCC3)=C(C)NC3=C2C(=O)CCC3)cc(Br)c1OC (stereo not drawn)	–	–	4.9	–	–	–
Cc1ccc(CNC(=O)c2nnc(Cc3cccc(Cl)c3)o2)cc1	–	–	7.4	–	–	–
O=C1c2cccc([N+](=O)[O-])c2C(=O)N1C1CCCCCCC1	–	–	–	–	·	·
Cc1c(CNCc2ccccc2F)c(C(=O)O)c(C)n1Cc1ccc(F)cc1Cl	–	–	–	–	·	·
COc1ccc(C(=O)Cn2c(N(C)C)nc3c2c(=O)n(C)c(=O)n3C)cc1	–	–	5.4	–	–	–
COc1ccc(OC)c(C2CC(=O)c3c([nH]c(C(=O)OCC4CCCO4)c3C)C2)c1 (stereo not drawn)	–	–	–	–	·	·
Cc1ccc(NC(=O)Cc2nn(C)c(=O)c3ccccc23)cc1F	–	–	–	–	·	·
CS(=O)(=O)N1CCN(Cc2ccccc2)CC1	–	–	–	–	·	·
O=C(CS(=O)CC(=O)Nc1ccc2c(c1)OCCO2)Nc1ccc(Cl)cc1 (stereo not drawn)	–	–	6.7	–	–	–
CCc1ccc2oc(-c3cc(N)ccc3Cl)nc2c1	–	–	–	–	·	·
COc1ccc(Cl)cc1NC(=O)CN(C)CC(=O)Nc1ccc(Br)cc1	–	–	7.5	–	–	–
O=C(Nc1nnc(Cc2ccccc2)s1)c1ccc([N+](=O)[O-])cc1Cl	–	–	–	–	·	·
CC(=O)c1ccc(NC(=O)/C=C/c2ccc(Cl)c([N+](=O)[O-])c2)cc1	–	–	–	–	·	·
C/C(=N\NC(=O)CCc1ccccc1)c1ccncc1	–	–	7.2	–	–	–
CC1CCCN(C(=O)Cn2c(=S)[nH]c3ccccc3c2=O)C1 (stereo not drawn)	–	–	–	–	·	·
COc1cccc(-n2c(SCC(=O)Nc3ccc(C)cc3)nc3n[nH]c(C)c3c2=N)c1	–	–	–	–	·	·
Cc1ccc(OCCNC(=O)C(=O)NCc2ccco2)cc1	–	33	6.5	–	–	–
CCOC(=O)C1=C(C)OC(N)=C(C#N)C1c1ccc(F)c(Br)c1 (stereo not drawn)	–	–	9.6	–	–	–
NC(=O)C1CCN(CC(=O)Nc2ccc(N3CCOCC3)cc2)CC1	–	–	5.9	–	–	–
SMILES	MITF primary	TEAD-YAP inh	GPR151 activ	FBW7 activator	GPR151 confirm	GPR119 counter
O=C1[C@H]2[C@H]3[C@H](O)[C@H](O)C/C(=N\OCc4ccccc4)[C@H]3CC[C@H]2C(=O)N1C1CCCCC1	–	·	5.8	–	–	–
O=C(CC1(c2ccccc2F)CC(=O)N(C2CCCC2)C1=O)N1CC[C@@H]2CCCC[C@H]2C1 (stereo partly drawn)	–	–	–	–	·	·
CC(C)(C)c1ccc(OCC(O)CNC2CCCC2)cc1 (stereo not drawn)	–	–	12.4	–	–	–
COc1ccc(Cl)cc1NC(=O)CN(c1cccc(Cl)c1)S(C)(=O)=O	–	–	6.8	–	–	–
CCCCN(CC)S(=O)(=O)c1ccc(C(=O)Nc2sc3c(c2C(=O)OCC)CCN(C(C)C)C3)cc1	–	–	5.6	–	–	–
CCN(CC)c1nc(NCc2cccc(C(F)(F)F)c2)nc(NCc2ccc3c(c2)OCO3)n1	–	–	6.4	–	–	–
CC1CCN(C2CCN(Cc3cccc([N+](=O)[O-])c3)CC2)CC1	–	–	–	–	·	·
Clc1ccc(OCc2nc(-c3cccnc3)no2)c(Br)c1	–	–	–	–	·	·
COc1ccc(/C=C2/SC(=Nc3ccc(O)cc3)NC2=O)cc1	–	–	5.0	–	–	–
Cc1cc(NC(=O)NC(=O)c2ccc(Cl)c(Cl)c2)n[nH]1	–	–	6.6	–	–	–
CS(=O)(=O)c1ccc(-c2ccc3c(c2)CC(CNC(=O)CCc2cccnc2)O3)cc1 (stereo not drawn)	–	–	–	–	·	·
O=C(NCC1CCCO1)C1CC(c2ccc(F)cc2)=NO1 (stereo not drawn)	–	–	–	–	·	·
COc1cc(C2C(C(=O)OC(C)(C)C)=C(C)NC3=C2C(=O)CC(C)(C)C3)ccc1O (stereo not drawn)	–	–	5.4	–	–	–
CC(=O)c1ccc(NC(=O)NS(=O)(=O)c2ccc(C)cc2)cc1	–	–	5.4	–	–	–
COCCN1C=C(C(=O)OC)C(c2cccc(OC)c2OC(C)C)C(C(=O)OC)=C1	–	–	10.9	–	–	–
CC(=O)N1CCc2c(sc(NC(=O)CSc3ccccc3)c2C(N)=O)C1	–	–	–	–	·	·
COc1cccc(N2CC(NC(=O)N3CCN(c4ccc([N+](=O)[O-])cc4)CC3)CC2=O)c1 (stereo not drawn)	–	–	12.4	–	–	–
C[C@@H](O)CCC[C@H](O)/C=C/C1=C(C/C=C\CCCC(=O)O)C(=O)CC1	–	·	–	·	·	·
COc1cc(C(=O)N(c2ccc(C)cc2)C2C=CS(=O)(=O)C2)cc(OC)c1OC (stereo not drawn)	–	–	–	–	·	·
Cc1ccccc1NC(=O)c1ccc(Nc2nnc(-c3ccc(C)c(S(=O)(=O)N(C)C)c3)c3ccccc23)cc1	–	–	–	–	·	·
N#Cc1nc(-c2ccccc2)oc1NCCCn1ccnc1	–	–	–	–	·	·
CCOc1cc(-c2noc(CCC(=O)NC)n2)cc(Br)c1OC	–	–	6.6	–	–	–
CC1CN(C(=O)CCC(=O)N2CCOCC2)c2ccccc2O1 (stereo not drawn)	–	–	8.3	–	–	–
COCCCNC(=O)CN(c1ccc(I)cc1)S(C)(=O)=O	–	–	6.7	–	–	–
Cn1nc(-c2ccnc(Nc3ccc(N4CCOCC4)cc3)c2)cc1Nc1ccccc1	–	–	5.7	–	–	–
SMILES	MITF primary	TEAD-YAP inh	GPR151 activ	FBW7 activator	GPR151 confirm	GPR119 counter
COc1ccc(NCC(=O)n2nc(C)cc2C)cc1	–	–	–	–	·	·
COC(=O)CCCNc1nc(CN2CCN(Cc3ccccc3)CC2)nc2ccccc12	–	–	–	–	·	·
N#CCn1cc[n+](CCCNP2(=O)C=C(c3ccccc3)OC(c3ccccc3)=C2)c1	–	–	–	–	·	·
COc1ccc(S(=O)(=O)Nc2cccc(N(C)S(C)(=O)=O)c2)cc1OC	–	–	7.8	–	–	–
O=C(O)c1ccc(-n2cnnn2)cc1Cl	–	–	–	–	·	·
Cc1ncn(-c2ccc(Nc3ncc4cccc(C)c4n3)cc2)n1	–	–	–	–	·	·
CS(=O)(=O)N(CC(=O)Nc1ccc(C(N)=O)cc1)c1ccccc1Cl	–	–	–	–	·	·
Cc1ccc(-c2csc(C(C#N)=C3CCCCC3)n2)cc1	–	–	5.4	–	–	–

Source: PubChem BioAssay (The Scripps Research Institute Molecular Screening Center)
